The source of these data is ChEMBL document CHEMBL1961873, “Compounds: GSK PKIS; Assays: Nanosyn kinase panel” (2012).

As usually defined, the inhibition is the change of the read-out against control, counted positive when it falls. Read a low inhibition as a weak effect.
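Also: reported values are mean percent inhibition of ROCK1.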

Sequence of Rho-associated protein kinase 1 (Homo sapiens) (Q13464 2-1354 limits assumed): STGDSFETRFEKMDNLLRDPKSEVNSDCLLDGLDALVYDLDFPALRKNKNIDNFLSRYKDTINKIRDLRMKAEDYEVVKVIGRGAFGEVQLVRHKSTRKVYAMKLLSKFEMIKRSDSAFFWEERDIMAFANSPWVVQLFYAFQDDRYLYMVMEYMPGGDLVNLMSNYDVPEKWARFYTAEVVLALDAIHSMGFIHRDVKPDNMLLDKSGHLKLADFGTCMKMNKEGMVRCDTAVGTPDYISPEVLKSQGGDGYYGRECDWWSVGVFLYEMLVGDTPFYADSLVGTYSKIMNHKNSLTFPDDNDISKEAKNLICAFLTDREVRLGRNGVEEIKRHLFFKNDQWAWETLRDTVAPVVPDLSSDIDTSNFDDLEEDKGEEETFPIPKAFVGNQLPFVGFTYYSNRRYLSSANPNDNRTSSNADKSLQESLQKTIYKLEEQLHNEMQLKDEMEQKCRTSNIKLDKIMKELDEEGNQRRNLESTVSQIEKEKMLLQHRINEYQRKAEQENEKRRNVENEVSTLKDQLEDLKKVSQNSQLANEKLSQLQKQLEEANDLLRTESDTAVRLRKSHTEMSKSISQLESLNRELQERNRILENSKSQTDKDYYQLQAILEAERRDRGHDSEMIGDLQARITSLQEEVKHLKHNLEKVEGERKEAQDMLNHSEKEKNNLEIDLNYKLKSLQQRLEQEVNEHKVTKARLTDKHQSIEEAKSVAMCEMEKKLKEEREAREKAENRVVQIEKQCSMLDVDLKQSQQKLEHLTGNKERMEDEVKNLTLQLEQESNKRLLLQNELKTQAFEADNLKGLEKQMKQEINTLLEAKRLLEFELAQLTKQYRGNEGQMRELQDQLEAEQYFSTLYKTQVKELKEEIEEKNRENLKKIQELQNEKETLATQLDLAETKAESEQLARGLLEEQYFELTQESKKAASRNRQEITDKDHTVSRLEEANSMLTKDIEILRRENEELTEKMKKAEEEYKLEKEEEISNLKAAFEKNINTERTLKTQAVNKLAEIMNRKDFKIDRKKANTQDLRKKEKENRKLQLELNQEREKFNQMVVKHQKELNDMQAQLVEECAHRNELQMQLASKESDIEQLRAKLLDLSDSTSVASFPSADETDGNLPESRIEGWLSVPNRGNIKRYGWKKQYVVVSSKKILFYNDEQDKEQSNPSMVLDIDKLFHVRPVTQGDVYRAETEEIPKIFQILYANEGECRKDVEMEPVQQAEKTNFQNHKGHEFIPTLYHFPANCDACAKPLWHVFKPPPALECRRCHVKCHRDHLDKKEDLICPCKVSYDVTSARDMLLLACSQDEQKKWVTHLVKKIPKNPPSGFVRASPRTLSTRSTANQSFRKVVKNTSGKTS

The experiment has as its target Rho-associated protein kinase 1 (Homo sapiens) (UniProt Q13464). As to conditions: at 1 µM.
Regarding `Cc1cccc2c1NC(=O)/C2=N\Nc1ccc(S(N)(=O)=O)cc1`, the inhibition was found to be 2.1%.
`Clc1ccc(-c2nn3ncccc3c2-c2ccnc(Nc3ccccc3)n2)cc1`: the inhibition was found to be 4.03%.
In the case of `COc1ccc(-c2cc(-c3c[nH]nc3-c3ccccn3)ccn2)cc1`, the inhibition was determined as 4.3%.
`NS(=O)(=O)c1ccc(Nc2ncc(-c3ccccc3)o2)cc1` gave an inhibition of 2.68%.
Compound `c1ccc(-c2nc3n(c2-c2ccc4c(c2)OCO4)CCC3)nc1` yielded an inhibition of 5.65%.
`N#Cc1c(NC(=O)c2ccc(F)cc2)sc2c1CCCC2` came in with an inhibition of 1.82%.
In the case of `CC(C)COC(=O)c1ccc2c(c1)/C(=C/Nc1ccc(S(N)(=O)=O)cc1)C(=O)N2`, the inhibition was determined as 30.2%.
The figure for `Cc1ccc2c(-c3ccnc(Nc4ccccc4)n3)c(-c3ccc(F)cc3)nn2n1` is 1.37%.
In turn, `CS(=O)(=O)CCNCc1ccc(-c2ccc3ncnc(Nc4ccc(OCc5ccccc5)c(C(F)(F)F)c4)c3c2)o1` yielded an inhibition of 2.14%.
`O=C(O[C@H]1CN[C@H](C#Cc2cc3ncnc(Nc4ccc(Cc5ccccc5)cc4)c3s2)C1)N1CCOCC1` had an inhibition of 1.88%.
`COc1ccc2[nH]c3c4[nH]c5ccc(OC)cc5c4c4c(c3c2c1)C(=O)NC4=O` returned an inhibition of 7.02%.
The result for `COc1ccc2c(-c3ccnc(Nc4cccc(OC(F)(F)F)c4)n3)cnn2n1` reads 2.92%; that for `CN1CCC(n2cnc(-c3ccc(F)cc3)c2-c2ccnc(N)n2)CC1`, 1.34%.
In the case of `CN(C)CCOc1ccc(-c2nc(-c3ccncc3)c(-c3ccc4c(c3)CC/C4=N\O)[nH]2)cc1`, the inhibition turned out to be 1.11%.
`COc1cc(N2CCN(C(C)C)CC2)ccc1Nc1nc(Nc2ccc(F)cc2C(N)=O)c2cc[nH]c2n1` gave an inhibition of 23.5%.
As to `CNC(=O)c1cncc(/C=C/c2ccccc2Cl)c1`, the inhibition is 1.5%.
